Laboratory results published in PubChem BioAssay (NCI).
Where “and” joins values, the source holds several entries; their conditions need not be identical. Equal values may be shown once. About 83,000 compounds went through this panel and 20% of them were active in at least one assay; those are over-represented in the sample as a whole.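 Treatment: one concentration, 48 hours, 96-well format. Scoring: percent growth, with anything below 10 considered active.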 Calls of active or inactive are those of the source.

Experiments:
Assay in all cases: NCI-60 one-dose screen, 48 h (100 = growth as untreated, 0 = no growth, -100 = all killed)
Details in all cases: 10 µM unless noted
[1] = test system: NCI-H23 lung
[2] = test system: NCI-H226 lung
[3] = test system: NCI-H322M lung
[4] = test system: HOP-62 NSCLC
[5] = test system: NCI-H460 lung
[6] = test system: HOP-92 NSCLC
[7] = test system: NCI-H522 lung
[8] = test system: A549/ATCC NSCLC
[9] = test system: 786-0 renal
[10] = test system: DU-145 prostate
[11] = test system: K-562 leukemia
[12] = test system: MALME-3M melanoma
[13] = test system: MDA-MB-231 breast
[14] = test system: RXF 393 renal
[15] = test system: SF-268 CNS
[16] = test system: SF-295 CNS
[17] = test system: SF-539 CNS
[18] = test system: UACC-257 melanoma
[19] = test system: M14 melanoma
[20] = test system: COLO 205 colon

SMILES | growth [1] | growth [2] | growth [3] | growth [4] | growth [5] | growth [6] | growth [7] | growth [8] | growth [9] | growth [10] | growth [11] | growth [12] | growth [13] | growth [14] | growth [15] | growth [16] | growth [17] | growth [18] | growth [19] | growth [20]
NCCSSC/C=C\CSSCCN | 102% (inactive) | 90.1% (inactive) | 100% (inactive) | 98.4% (inactive) | 97.5% (inactive) | 84.6% (inactive) | 88.1% (inactive) | 90.1% (inactive) | 99% (inactive) | 104% (inactive) | 95.7% (inactive) | 103% (inactive) | 100% (inactive) | 102% (inactive) | 99.5% (inactive) | 104% (inactive) | 109% (inactive) | 91.3% (inactive) | 96.9% (inactive) | –
NC(=O)Cc1nc(O)cc(=O)[nH]1 | 107% (inactive) | 99.1% (inactive) | 103% (inactive) | 81.6% (inactive) | 105% (inactive) | 91.7% (inactive) | 77% (inactive) | 89.8% (inactive) | 98.4% (inactive) | 115% (inactive) | 102% (inactive) | 103% (inactive) | 96.5% (inactive) | 107% (inactive) | 102% (inactive) | 96.5% (inactive) | 101% (inactive) | 86.4% (inactive) | 101% (inactive) | –
COc1ccc(CCN=Cc2ccc(Cl)cc2)cc1OC | 100% (inactive) | 112% (inactive) | 106% (inactive) | 107% (inactive) | 113% (inactive) | 89.6% (inactive) | 94.8% (inactive) | 108% (inactive) | 108% (inactive) | 106% (inactive) | 122% (inactive) | 135% (inactive) | 109% (inactive) | 177% (inactive) | 99.5% (inactive) | 121% (inactive) | 111% (inactive) | 109% (inactive) | 111% (inactive) | –
O=C(O)C(Cc1ccc(OS(=O)(=O)Cc2ccccc2)cc1)NS(=O)(=O)Cc1ccccc1 (configuration not stated) | 105% (inactive) and 112% (inactive) | 108% (inactive) and 109% (inactive) | 119% (inactive) and 127% (inactive) | 105% (inactive) and 118% (inactive) | 106% (inactive) and 119% (inactive) | 135% (inactive) and 102% (inactive) | 96.6% (inactive) | 101% (inactive) and 105% (inactive) | 98.9% (inactive) and 114% (inactive) | 101% (inactive) and 108% (inactive) | 105% (inactive) and 101% (inactive) | 95.8% (inactive) and 136% (inactive) | 102% (inactive) | 118% (inactive) and 126% (inactive) | 105% (inactive) and 98% (inactive) | 106% (inactive) and 102% (inactive) | 97.7% (inactive) and 101% (inactive) | 100% (inactive) and 101% (inactive) | 113% (inactive) and 100% (inactive) | –
CCNCc1ccccc1 | 91.4% (inactive) | 100% (inactive) | 100% (inactive) | 102% (inactive) | 109% (inactive) | 113% (inactive) | 102% (inactive) | 102% (inactive) | 103% (inactive) | 104% (inactive) | 96.3% (inactive) | 101% (inactive) | 110% (inactive) | 118% (inactive) | 104% (inactive) | 105% (inactive) | 102% (inactive) | 102% (inactive) | 109% (inactive) | –
CNc1ccc(Cl)cc1S(=O)(=O)c1ccccc1[N+](=O)[O-] | 87.9% (inactive) and 98.3% (inactive) | 114% (inactive) and 103% (inactive) | 89.1% (inactive) and 91% (inactive) | 147% (inactive) and 94.8% (inactive) | 107% (inactive) and 108% (inactive) | 93% (inactive) and 100% (inactive) | – | 23.3% (inactive) and 94.4% (inactive) | 116% (inactive) and 100% (inactive) | 105% (inactive) | 55.7% (inactive) and 73.3% (inactive) | 78.2% (inactive) and 91.1% (inactive) | 77.7% (inactive) and 97% (inactive) | 25.1% (inactive) and 126% (inactive) | 106% (inactive) and 90.6% (inactive) | 108% (inactive) and 104% (inactive) | 86.4% (inactive) and 98.3% (inactive) | 75.7% (inactive) and 89.8% (inactive) | – | 117% (inactive)
COc1cc(C2c3cc4c(cc3C(OC(=O)C[n+]3ccccc3)C3COC(=O)C23)OCO4)cc(OC)c1OC (configuration not stated) | 20.8% (inactive) | 22.5% (inactive) | 33% (inactive) | 19.3% (inactive) | 4.91% (active) | 71.5% (inactive) | -23.4% (active) | 7.1% (active) | 25.8% (inactive) | -40.1% (active) | 6.79% (active) | 59% (inactive) | -2.88% (active) | 41.1% (inactive) | 8.83% (active) | 1.14% (active) | -9.3% (active) | 55.1% (inactive) | 7.72% (active) | –
CC(CN(C)C)CN1c2ccccc2Sc2ccccc21 (configuration not stated) | 88.9% (inactive) and 86% (inactive) and 86.6% (inactive) | 132% (inactive) and 112% (inactive) | 73.1% (inactive) and 83.9% (inactive) and 65.2% (inactive) | 92.2% (inactive) and 78.2% (inactive) and 80.8% (inactive) | 95% (inactive) and 94.3% (inactive) and 93.5% (inactive) | 21.4% (inactive) | – | 91.8% (inactive) and 103% (inactive) and 91.5% (inactive) | 59.5% (inactive) and 45% (inactive) and 69.1% (inactive) | 97.3% (inactive) and 111% (inactive) and 90% (inactive) | 67.2% (inactive) and 72.1% (inactive) and 49.8% (inactive) | 81.7% (inactive) and 101% (inactive) and 95.8% (inactive) | 62% (inactive) and 90% (inactive) | 53.3% (inactive) and 86.1% (inactive) and 70.7% (inactive) | 90.8% (inactive) and 91.7% (inactive) and 78.1% (inactive) | 88% (inactive) and 35.8% (inactive) and 92% (inactive) | 91.7% (inactive) and 81.9% (inactive) | 65.1% (inactive) and 110% (inactive) and 92.1% (inactive) | – | 48.4% (inactive) and 84.5% (inactive) and 85% (inactive)
C/C(CC(C)C)=N/NC(N)=S | 88.8% (inactive) | 85.8% (inactive) | 96.9% (inactive) | 99.4% (inactive) | 102% (inactive) | 78.2% (inactive) | 95.2% (inactive) | 83.6% (inactive) | 107% (inactive) | 92.2% (inactive) | 56.2% (inactive) | 81.4% (inactive) | 100% (inactive) | 108% (inactive) | 88.8% (inactive) | 84.3% (inactive) | 105% (inactive) | 74.4% (inactive) | 84.4% (inactive) | –
CS(=O)(=O)OCC1NC(=O)C(COS(C)(=O)=O)NC1=O (configuration not stated) | 84% (inactive) and 88.5% (inactive) | 96.2% (inactive) and 99.2% (inactive) | 98.8% (inactive) and 103% (inactive) | 106% (inactive) and 118% (inactive) | 102% (inactive) and 95.9% (inactive) | 96.4% (inactive) and 104% (inactive) | 51.3% (inactive) and 50.6% (inactive) | 78.3% (inactive) and 96.4% (inactive) | 97.8% (inactive) and 99.1% (inactive) | 111% (inactive) and 102% (inactive) | 81.6% (inactive) and 104% (inactive) | 98.1% (inactive) and 103% (inactive) | 108% (inactive) and 104% (inactive) | 83.2% (inactive) and 100% (inactive) | 113% (inactive) and 60.2% (inactive) | 133% (inactive) and 102% (inactive) | 106% (inactive) and 97.9% (inactive) | 75.5% (inactive) and 116% (inactive) | 91.8% (inactive) and 93.5% (inactive) | –
O=C1C=CC[C@H](/C=C/c2ccccc2)O1 | 37.8% (inactive) and 40.7% (inactive) | 29.8% (inactive) and -33% (active) | 25.5% (inactive) and 4.12% (active) | 64.7% (inactive) and -48.7% (active) | 4.39% (active) and -32.3% (active) | 10.3% (inactive) and -15.8% (active) | 13.9% (inactive) and 47.5% (inactive) | 12.2% (inactive) and 7.95% (active) | 48.2% (inactive) and -27.8% (active) | -3.41% (active) and 0.622% (active) | 14.6% (inactive) and -20.2% (active) | 61.9% (inactive) and 55.5% (inactive) | 55.6% (inactive) and 36.6% (inactive) | – | 7.78% (active) and 7.94% (active) | -0.286% (active) and 0.195% (active) | 13.2% (inactive) and -60.2% (active) | 47% (inactive) and 15.3% (inactive) | 53.7% (inactive) and 27.8% (inactive) | 57.9% (inactive) and -70.8% (active)
